Active and inactive are the calls of the source.
How the values were obtained:
[1] = test system: Human papillomavirus type 1a protein E7 (residues 44-93); assay: HPV1a E7 fragment binders on microarrays, primary screen, biochemical, small-molecule microarray, residues 44-93, 635 nm fluorescence (AID 1108); conditions: small-molecule microarray binding, fluorescence 635 nm; higher = more signal;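 also: E7 fragment applied at 1 µg/mL in TBST for 1 h at 4 C; score combines spot fluorescence with its signal to noise ratio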
[2] = modulators of HCV replicon luciferase signal, primary screen, HCV replication inhibitor project, Huh7 cells, luciferase reporter (AID 1109); conditions: 48 h, higher = more signal;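 also: huh7 hepatoma cells harbouring a luciferase neomycin HCV replicon reporter; luciferase luminescence as measure of HCV replicon replication; test concentration not given here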
[3] = target: Left-right determination factor 2 (Homo sapiens) (UniProt O00292); assay: LEFTY2 binders on small-molecule microarrays, primary screen, biochemical, small-molecule microarray, 635 nm fluorescence scan (AID 1110); conditions: LEFTY2 binding, higher = more signal
Sequence of Left-right determination factor 2 (Homo sapiens) (O00292 whole entry, looked up): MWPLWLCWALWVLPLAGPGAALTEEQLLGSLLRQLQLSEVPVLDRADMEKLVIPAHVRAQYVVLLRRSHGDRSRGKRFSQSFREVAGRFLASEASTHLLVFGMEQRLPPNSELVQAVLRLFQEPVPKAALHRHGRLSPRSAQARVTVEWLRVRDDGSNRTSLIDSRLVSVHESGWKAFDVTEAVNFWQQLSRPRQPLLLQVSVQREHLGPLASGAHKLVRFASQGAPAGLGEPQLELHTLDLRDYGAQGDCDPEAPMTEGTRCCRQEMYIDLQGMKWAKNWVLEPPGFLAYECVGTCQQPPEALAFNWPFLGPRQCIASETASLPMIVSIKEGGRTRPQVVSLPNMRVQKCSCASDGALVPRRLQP

[4] = target: Calmodulin-1 (Homo sapiens) (UniProt P0DP23); assay: CALM1 binders on microarrays, EGTA buffer, profiling panel, biochemical, small-molecule microarray, Cy5-labelled CALM1 (AID 1111); conditions: Cy5-CALM1 binding fluorescence, higher = more signal;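 also: labelled calmodulin applied in Tris saline Tween buffer holding calcium plus EGTA and DTT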
[5] = target: Calmodulin-1 (Homo sapiens) (UniProt P0DP23); assay: calcium-bound CALM1 binders on microarrays, profiling panel, artefact control for SMM control-protein annotation, biochemical, small-molecule microarray, Cy5-labelled CALM1, plus calcium (AID 1112); conditions: Cy5-CALM1 binding fluorescence, higher = more signal;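 also: score merges spot fluorescence with signal to noise from triplicate slides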
[6] = small-molecule microarray binders of probe aWnt5a, primary screen, biochemical, biotinylated probe, 635/667 nm fluorescence (AID 1113); conditions: higher = more signal;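 also: score merges 667 nm fluorescence intensity with signal-to-noise per printed feature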
[7] = small-molecule microarray binders of probe aShh, primary screen, biochemical, biotinylated probe, 635/667 nm fluorescence (AID 1114); conditions: higher = more signal;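 also: probe is biotin-labelled aShh protein from a stem cell growth factor screen; measures binding of labelled protein to compounds printed on the slide; score merges feature fluorescence at 667 nm with signal-to-noise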
[8] = small-molecule microarray binders of probe aNog, primary screen, biochemical, biotinylated probe, 635/667 nm fluorescence (AID 1115); conditions: higher = more signal;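 also: probe is biotinylated aNog protein used at 0.15 µg/mL for 1 h at 4 C; z-score combines 667 nm fluorescence of each spot with its signal to noise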
[9] = target: Torsin-1A-interacting protein 1 (Homo sapiens) (UniProt Q5JTV8); assay: LAP1 binders from COS7 cell lysate, primary screen, small-molecule microarray, 635/667 nm fluorescence (AID 1116); conditions: COS7-hLAP1 lysate binding, 635 nm fluorescence, higher = more signal
Sequence of Torsin-1A-interacting protein 1 (Homo sapiens) (Q5JTV8 whole entry, looked up): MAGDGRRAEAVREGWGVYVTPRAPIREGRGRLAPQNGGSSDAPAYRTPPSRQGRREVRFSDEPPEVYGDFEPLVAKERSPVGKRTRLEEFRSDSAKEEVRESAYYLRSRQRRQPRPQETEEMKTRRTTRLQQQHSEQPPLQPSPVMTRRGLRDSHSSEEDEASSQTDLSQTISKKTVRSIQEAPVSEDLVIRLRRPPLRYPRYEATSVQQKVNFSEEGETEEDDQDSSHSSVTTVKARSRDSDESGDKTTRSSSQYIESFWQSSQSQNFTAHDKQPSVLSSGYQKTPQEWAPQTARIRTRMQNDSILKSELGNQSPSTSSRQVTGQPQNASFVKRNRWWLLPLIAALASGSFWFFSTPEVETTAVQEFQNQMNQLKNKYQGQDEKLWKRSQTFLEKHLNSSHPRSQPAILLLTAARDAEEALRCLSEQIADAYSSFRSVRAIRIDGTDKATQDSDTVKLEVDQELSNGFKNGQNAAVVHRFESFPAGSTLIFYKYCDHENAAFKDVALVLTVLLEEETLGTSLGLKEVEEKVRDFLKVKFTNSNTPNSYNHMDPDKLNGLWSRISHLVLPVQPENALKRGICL

[10] = target: Alpha-bungarotoxin (Bungarus multicinctus) (UniProt P60615); assay: alpha-bungarotoxin binders on microarray, profiling panel, artefact control for SMM control protein annotation, biochemical, small-molecule microarray, Alexa647 label, 635/667 nm fluorescence (AID 1117); conditions: alpha-BTX-A647 binding fluorescence, higher = more signal
Sequence of Alpha-bungarotoxin (Bungarus multicinctus) (P60615 whole entry, looked up): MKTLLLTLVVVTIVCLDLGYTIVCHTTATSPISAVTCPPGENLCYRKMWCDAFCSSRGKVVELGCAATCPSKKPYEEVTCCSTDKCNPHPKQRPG

Albumin (Bos taurus) = Albumin (Bos taurus) (UniProt P02769); assay: bovine serum albumin binders on microarray, profiling panel, artefact control for SMM control protein annotation, biochemical, small-molecule microarray, Alexa647 label, 635/667 nm fluorescence (AID 1118); conditions: BSA-A647 binding, fluorescence 635 nm, higher = more signal;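 also: score merges 667 nm emission intensity and signal-to-noise per printed compound spot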
Sequence of Albumin (Bos taurus) (P02769 whole entry, looked up): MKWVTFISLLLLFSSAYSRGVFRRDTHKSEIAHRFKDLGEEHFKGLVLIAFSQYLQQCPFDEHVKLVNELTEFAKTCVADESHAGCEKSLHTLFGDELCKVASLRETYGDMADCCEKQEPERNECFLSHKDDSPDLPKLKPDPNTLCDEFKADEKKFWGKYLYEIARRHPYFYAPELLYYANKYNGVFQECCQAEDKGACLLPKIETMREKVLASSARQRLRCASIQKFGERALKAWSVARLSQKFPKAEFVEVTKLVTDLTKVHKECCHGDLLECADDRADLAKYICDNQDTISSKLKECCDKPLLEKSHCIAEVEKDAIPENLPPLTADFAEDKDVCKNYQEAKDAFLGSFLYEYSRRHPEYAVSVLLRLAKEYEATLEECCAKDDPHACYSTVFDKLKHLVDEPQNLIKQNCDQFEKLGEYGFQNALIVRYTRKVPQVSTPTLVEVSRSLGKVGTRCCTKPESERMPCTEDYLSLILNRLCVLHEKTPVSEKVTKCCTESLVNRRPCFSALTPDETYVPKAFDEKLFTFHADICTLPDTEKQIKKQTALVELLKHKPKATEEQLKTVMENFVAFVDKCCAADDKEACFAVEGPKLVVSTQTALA

[11] = small-molecule microarray binders of probe aXIP, primary screen, biochemical, NeuroSMM set, 635/667 nm fluorescence (AID 1119); conditions: higher = more signal, called active from +8 up or from −8 down;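 also: probe is the protein aXip251-270 applied at 1 µg/mL to compound-printed slides; binding of probe to printed compounds measured as 667 nm fluorescence plus signal to noise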
[12] = small-molecule binders of probe aNOTCH3, primary screen, biochemical, small-molecule microarray, 635/667 nm fluorescence (AID 1120); conditions: higher = more signal;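 also: probe is a biotin-tagged antibody raised against NOTCH3 rather than NOTCH3 protein; score merges spot fluorescence near 667 nm with spot signal to noise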
[13] = small-molecule binders of probe aNOTCH2, primary screen, biochemical, small-molecule microarray, 635/667 nm fluorescence (AID 1121); conditions: higher = more signal;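 also: score merges feature fluorescence read at 667 nm with its signal to noise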
[14] = target: Carbonic anhydrase 2 (Homo sapiens) (UniProt P00918); assay: CAII small-molecule binders, profiling panel, biochemical, small-molecule microarray, Alexa647-labelled CAII (AID 1122); conditions: CAII-A647 binding fluorescence, higher = more signal
[15] = COS7 lysate on small-molecule microarray, probe aHis, 635 nm (AID 1123); conditions: COS7 cell lysate, fluorescence, higher = more signal;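 also: z-score combines 667nm fluorescence intensity with signal-to-noise per printed compound spot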
[16] = compound binding in COS7 lysate, probe aLAP1, primary screen, cell lysate, small-molecule microarray (AID 1124); conditions: probe aLAP1, fluorescence, higher = more signal;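 also: lysate comes from COS7 cells expressing LAP1 and is applied at 0.3 µg/mL; score merges spot fluorescence near 667 nm with signal-to-noise over triplicate slides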
Sam68 (KHDRBS1) = assay: Sam68 small-molecule binders, primary screen, biochemical, small-molecule microarray, 635 nm fluorescence (AID 1125); conditions: small-molecule microarray binding, higher = more signal;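 also: score merges 667 nm channel intensity with signal to noise over triplicate slides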
[17] = test system: Chordin-like protein 2 (CHRDL2); assay: CHRDL2 small-molecule binders, primary screen, biochemical, small-molecule microarray, 635 nm fluorescence (AID 1126); conditions: small-molecule microarray binding, fluorescence 635 nm; higher = more signal;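 also: printed compound slides probed with Chrdl2 protein at 4 µg/mL for 1 h at 4 C; score merges 667 nm emission intensity with signal to noise over three replicate slides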
[18] = target: Concanavalin-A (Canavalia ensiformis) (UniProt P02866); assay: ConA small-molecule binders, primary screen, artefact control for SMM control protein annotation, biochemical, small-molecule microarray, Alexa647 label, 635 nm (AID 1127); conditions: ConA-A647 binding fluorescence, higher = more signal;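 also: z combines 667 nm emission intensity with signal-to-noise across three replicate slides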
Sequence of Concanavalin-A (Canavalia ensiformis) (P02866 whole entry, looked up): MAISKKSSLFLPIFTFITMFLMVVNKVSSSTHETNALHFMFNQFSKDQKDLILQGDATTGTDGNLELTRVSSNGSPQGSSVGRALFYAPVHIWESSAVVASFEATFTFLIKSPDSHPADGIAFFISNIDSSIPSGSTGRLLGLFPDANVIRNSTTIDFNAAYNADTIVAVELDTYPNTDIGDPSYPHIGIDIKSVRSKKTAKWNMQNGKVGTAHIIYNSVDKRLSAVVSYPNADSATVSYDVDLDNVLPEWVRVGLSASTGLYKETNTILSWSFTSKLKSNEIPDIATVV

SMILES | composite z-score [1] | z-score [2] | composite z-score [3] | composite z-score [4] | composite z-score [5] | composite z-score [6] | composite z-score [7] | composite z-score [8] | composite z-score [9] | composite z-score [10] | composite z-score (Albumin (Bos taurus)) | composite Z-score [11] | composite z-score [12] | composite z-score [13] | composite z-score [14] | composite z-score [15] | composite z-score [16] | composite z-score (Sam68 (KHDRBS1)) | composite z-score [17] | composite z-score [18]
C=CCNC(=O)[C@@H]1[C@H]2C(=O)O[C@H](c3ccccc3)[C@H](c3ccccc3)N2[C@H](c2ccccc2OCCO)[C@@]12C(=O)Nc1ccc(C#CCCO)cc12 | -0.489 | -0.364 | 1.2 | 0.142 | -0.0836 | -0.147 | -0.273 | -0.0965 | 0.544 | 0.0913 | -0.162 | -0.433 (inactive) | -0.0302 | -0.147 | 0.675 | 0.71 | 0.452 | 0.826 | 1.13 | 1.15
COCCCNC(=O)[C@@]1(Sc2ccc(C)cc2)CC(=O)N(C2Cc3ccccc3C2)[C@@H]1c1ccc(CO)cc1 | 0.52 | -0.849 | -1.15 | -0.176 | -0.0232 | -0.227 | -0.2 | 0.551 | 0.423 | -0.715 | 0.0753 | 1.23 (inactive) | -0.157 | -0.181 | 0.748 | 0.537 | 0.352 | 0.209 | -1.86 | 0.163
COc1ccccc1CN1C(=O)c2ccccc2[C@](Cc2ccccc2I)(C(=O)O)[C@@H]1c1ccc(CO)cc1 | 1.42 | -0.127 | 0.717 | 1.36 | 0.477 | -0.123 | 0.336 | 0.182 | 0.152 | 1.21 | 0.76 | 0.114 (inactive) | 0.0961 | -0.0238 | 0.328 | 2 | 0.704 | 1.27 | 0.227 | 1.18
NC(=O)[C@H]1[C@@H]2C(=O)O[C@@H](c3ccccc3)[C@@H](c3ccccc3)N2[C@@H](c2ccc(OCCO)cc2)[C@]12C(=O)Nc1ccc(C#CCCO)cc12 | 0.333 | -1.39 | -0.128 | 0.947 | 0.382 | 0.055 | -0.253 | -0.387 | 0.757 | 1.59 | 0.586 | 0.988 (inactive) | 0.0203 | 0.0252 | 0.537 | 1.26 | 0.204 | 1.16 | 0.0273 | 1.07
CCOC(=O)C1=CC[C@@H](c2ccccc2F)N(S(=O)(=O)c2ccc(C)cc2)[C@H]1c1ccccc1 | 1.34 | -1.43 | 0.364 | 0.509 | -0.355 | -0.0924 | -0.0866 | -0.473 | 0.292 | 0.42 | 0.437 | -0.244 (inactive) | 0.103 | 0.0416 | 0.338 | 1.19 | 0.212 | 1.18 | 0.0943 | 0.83
CN(C)C(=O)[C@@]1(Cc2ccccc2CN=[N+]=[N-])N=C(c2ccc(OCCCO)cc2)O[C@H]1c1ccccc1N=[N+]=[N-] | 1.45 | -2.99 | -0.553 | 1.73 | 1.11 | -0.191 | -0.138 | 1.84 | 2.26 | 1.93 | 0.973 | 0.91 (inactive) | 0.612 | -0.115 | 0.731 | 2.95 | 0.772 | 1.21 | -0.612 | 1.1
COCCOC(=O)N1C(=O)[C@@]2(c3cc(C#CCNC(N)=O)ccc31)[C@H](C(N)=O)[C@H]1C(=O)O[C@H](c3ccccc3)[C@H](c3ccccc3)N1[C@@H]2c1ccccc1OCCO | 0.989 | -0.814 | 0.467 | 0.318 | -0.304 | -0.129 | -0.0977 | -0.288 | 1.26 | 1.06 | 0.222 | -0.327 (inactive) | 0.133 | 0.0065 | 0.3 | 1.4 | 0.521 | 1.05 | 0.743 | 1.06
COCCOC(=O)N1C(=O)[C@@]2(c3cc(C#CC4=CCCCC4)ccc31)[C@H](C(=O)Nc1nc3ccccc3s1)[C@H]1C(=O)O[C@H](c3ccccc3)[C@H](c3ccccc3)N1[C@@H]2c1ccc(O)cc1 | 1.39 | -1.1 | 0.647 | 1.07 | 0.641 | -0.15 | -0.51 | -0.483 | 0.666 | 0.42 | 0.817 | 2.58 (inactive) | -0.0279 | -0.166 | 0.661 | 1.68 | 0.61 | 1.31 | 0.408 | 1.18
C=C(COC)/C(=C/C[C@H](OC(=O)c1ccncc1)c1ccccc1OCCO)c1cc(C(=O)OC)ccc1OC | 1.43 | -2.76 | 0.753 | -0.191 | -0.59 | -0.0687 | -0.494 | -0.145 | -0.353 | 0.251 | 0.601 | 0.614 (inactive) | 0.118 | -0.11 | 0.752 | 1.2 | 0.0479 | 1.27 | 0.0156 | 0.784

Reference: PubChem BioAssay
